This is a sample that favours compounds with a hit; in the whole collection about 6.2% have one here.
VP16 counter: VP16 counterscreen qHTS for inhibitors of ROR gamma transcriptional activity | Drosophila S2 Gal4-VP16 UAS-luciferase, luminescence, 20 h | Potency, µM (top dose mostly 53.6 µM), hits mostly inhibitors | 310,000 tested, 3.5% active;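 note: Gal4-VP16 expression switched on by copper sulfate through the metallothionein promoter; nearly all actives have a fitted effect of over 50% in size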
RORg inh: qHTS for inhibitors of ROR gamma transcriptional activity; 310,000 tested, 5.4% active; AID 2551, 2010; Potency, µM (top dose mostly 53.6 µM), usual class: inhibitors; Drosophila S2 Gal4-RORgamma UAS-luciferase reporter, 20 h; note: nearly all actives have a fitted effect of over 60% in size
Target sequence (P51450 whole entry, looked up, the tested form may be a part): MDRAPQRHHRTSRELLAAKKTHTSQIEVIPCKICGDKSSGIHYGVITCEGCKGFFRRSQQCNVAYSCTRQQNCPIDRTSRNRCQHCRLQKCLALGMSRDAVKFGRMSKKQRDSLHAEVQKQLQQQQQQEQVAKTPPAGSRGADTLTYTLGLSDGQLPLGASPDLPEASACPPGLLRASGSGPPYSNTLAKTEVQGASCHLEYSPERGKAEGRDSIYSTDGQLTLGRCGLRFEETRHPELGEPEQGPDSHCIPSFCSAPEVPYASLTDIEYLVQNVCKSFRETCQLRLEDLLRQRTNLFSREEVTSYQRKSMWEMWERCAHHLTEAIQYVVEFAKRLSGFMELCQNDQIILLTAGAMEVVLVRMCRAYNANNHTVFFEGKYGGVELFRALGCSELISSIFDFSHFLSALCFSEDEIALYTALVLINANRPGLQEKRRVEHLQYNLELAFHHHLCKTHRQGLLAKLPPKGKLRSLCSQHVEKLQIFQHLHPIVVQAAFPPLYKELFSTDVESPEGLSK
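Luminescence from a UAS-regulated Photinus luciferase reporter in stably transfected Drosophila Schneider cells is measured; decreased signal marks ROR gamma inhibition. Fusion expression is induced by 700 uM copper sulfate for 20 hr.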
Luc counter: Counterscreen for Luciferase (Kinase-Glo TM) Inhibition; Luciferin 4-monooxygenase (Photuris pensylvanica), Q27757; Kinase-Glo luciferase, ATP luminescence, 8 min; Potency, µM (top dose mostly 38.3 µM), hits mostly inhibitors; 200,000 tested, 0.28% active; AID 1379, 2008; note: nearly all actives have a fitted effect of over 60% in size
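Compounds were added to a substrate mix at pH 7.2 (50 mM imidazole, 10 uM ATP, within the enzyme's linear range), followed by Kinase-Glo detection reagent; luminescence was measured after 8 minutes at ambient temperature.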
Numbers stand for hits; i = inactive; ? = inconclusive; nt = not tested or not shown; [ ] = remark or other dose. Calls come from the whole dose curve; as a rule, active = well fitted curve in the direction sought with a large enough effect; inconclusive = small, poorly fitted or top-dose-only effect, or another doubt; inactive = no such curve, though single readings can be large; an effect the other way counts as inactive or inconclusive.

SMILES | VP16 counter | RORg inh | Luc counter
O=Nc1c(O)[nH]c2c(Cl)c(Cl)ccc12 | i | i | nt
CN1CCN(c2ncc3nc(-c4ccc(Cl)cc4)c(=O)n(C)c3n2)CC1 | i | i | nt
CC(=O)NC(c1ccc(C)cc1)c1cc([N+](=O)[O-])c2cccnc2c1O (stereo not drawn) | 3.98µM | 2.82µM | i
O=C(CNC(=O)c1cccc(F)c1)N/N=C/c1cc(Br)ccc1OC(=O)/C=C/c1ccco1 | 7.9µM | 3.5µM | i
CC1(C)CN(c2ccc(F)cc2)C1=O | i | i | i
CCc1ccccc1NC(=O)CN1CCN(CC(=O)Nc2cc(C)ccc2OC)CC1 | i | i | nt
COc1cccc(Nc2ncc(C#N)c(N)n2)c1 | i | i | nt
Cc1ccc(-c2nc(CS(=O)(=O)CC(=O)NCCCN(Cc3ccccc3)C(C)C)c(C)o2)cc1 | i | i | nt
Cc1ccc(-n2[nH]c(C)c(C=NC34CN5CN(CN(C5)C3)C4)c2=O)cc1C | i | i | i
Cc1ccccc1OCCC(=O)Nc1ccc(F)c(Cl)c1 | 4.47µM | 5.62µM | i
CC(C)Cc1nnc(NC(=O)c2ccncc2)s1 | i | i | i
CCOC(=O)c1c(NC(=O)/C=C\C(=O)O)sc(C)c1-c1ccccc1 | i | ? | i
CCOc1cc2[nH]c(=S)n(C(C)C)c(=O)c2cc1OCC | 7.08µM | 2µM | i
Cc1cnc(NC(=O)COc2ccccc2Cl)s1 | 7.9µM | 7.1µM | i
S=C(Nc1cccnc1)N1CCc2ccccc21 | i | i | nt
O=S(=O)(NCc1ccccn1)c1cccc2nsnc12 | ? | 7.94µM | i
Cc1ccc(Cn2c(Cc3ccccc3)nc3ccccc32)cc1 | ? | 8.91µM | i
CCC1CCCCN1C(=S)NC(=O)c1ccc([N+](=O)[O-])cc1 (stereo not drawn) | 0.28µM | 0.25µM | i
C/C(=N\NC(=O)c1ccc(O)cc1)c1cc2ccccc2o1 | 10µM | 6.31µM | i
Cc1ccc(-c2csc(Nc3ccccn3)n2)cc1 | ? | i[1.91 µM] | nt
CCC(c1nnc(SCC(=O)Nc2nnc(-c3ccccc3)o2)o1)N(C)C (stereo not drawn) | ? | 12.6µM | i
CCNC(=S)NS(=O)(=O)c1ccc(F)cc1 | i | i | i
CCOc1ccc(S(=O)(=O)N2CCN(CC)CC2)cc1NC(=O)c1ccccc1F | i | i | nt
O=C(NNC(=O)c1nc(Cl)ccc1Cl)c1ccc(F)cc1 | ? | 11µM | nt
Cc1ccsc1/C=N\NC(=O)Cn1nnc2ccccc21 | ? | 14µM | i
SMILES | VP16 counter | RORg inh | Luc counter
CCc1c(C)nc(Nc2nc(C)c3ccc(OC)cc3n2)[nH]c1=O | i | i | i
O=C(NC1CCCCC1NC(=O)c1cccs1)c1cccs1 (stereo not drawn) | i | i | i
COc1cc(CNCCc2ccccc2F)ccc1OCC(=O)N1CCCCC1 | i | i | i
CCOC(=O)C/C(N)=N/NC(=O)c1ccc(Cl)cc1Cl | ? | 7.9µM | i
COc1cc2c(cc1OC)OC(C)(C)C=C2 | i | i | i
CCCCC[C@H](O)/C=C/C=C\C=C\[C@@H](O)C/C=C\CCCC(=O)O | i | i | i
COc1ccc(/C=C/C(=O)c2c(C)cc(C)[nH]c2=O)c2ccccc12 | 14µM | ? | nt
CC(C)c1nnc(SCC(=O)N2CCN(C(=O)c3ccco3)CC2)n1N | i | i | i
C=C[C@@H]1[C@@H](C)[C@H](C)C(=O)C([C@H](O)C(C)C)[C@@H]1C (stereo partly drawn) | i | i | nt
CCOC(=O)c1ccc(NC(=O)Cn2cc3c(n2)CCC(C)C3)cc1 (stereo not drawn) | i | i | i
CC(C)(C)c1cc(OS(C)(=O)=O)ccc1O | ? | i | i
Cc1cc2nc(-c3ccc(SCc4ccc(C#N)cc4)nc3)[nH]c2cc1C | i | ? | i
COc1ccc(-c2csc3nc(C)nc(N4CCC(C)CC4)c23)cc1OC | i[10 µM] | 7.08µM | i
COc1ccc(N(Cc2cc3cccc(C)c3[nH]c2=O)C(=O)C2CCCO2)cc1 (stereo not drawn) | i | i | nt
CC(C)(C)n1[nH]c2c3c(ccc2c1=O)C(=O)c1ccccc1C3=O | i | ? | i
COc1cc(/C=N/NC(=O)c2ccc3c(c2)OCCO3)c(Br)c(Br)c1O | i | i | nt
NS(=O)(=O)c1ccc(NC(=S)NC2CCCC2)cc1 | i | i | i
Cc1ccccc1-c1nc(CN2CCC(C(=O)NCc3cccs3)CC2)c(C)o1 | i | i | i
C=C1CCN(C(CC(C)C)C(=O)NCc2ccc(OC)cc2)S(=O)(=O)c2ccccc21 (stereo not drawn) | i | i | nt
COc1cc(Nc2cccc[n+]2C)cc(OC)c1OC | i | i | nt
O=C1C(=Cc2cccs2)C(=O)c2ccccc21 | ? | i | ?
COc1cccc(CN(C(=O)c2cc3ccccc3oc2=O)C2CCS(=O)(=O)C2)c1 (stereo not drawn) | i | i | nt
COc1ccc(NS(=O)(=O)c2ccc(OC)c(N(C)S(=O)(=O)c3ccc(Cl)cc3)c2)cc1 | 11.2µM | ? | i
CCCCCN=c1ccn(Cc2ccccc2)c2ccccc12 | i | 15.8µM | i
O=C(O)c1ccc(N/N=C/c2ccncc2)cc1 | ? | i | nt
SMILES | VP16 counter | RORg inh | Luc counter
O=C(CCCN1C(=O)c2ccccc2C1=O)Nc1nc2ccccc2[nH]1 | i | i | nt
O=S(=O)(NCCCc1ccccc1)c1cccc2nsnc12 | i | i | i
Cn1ncc(Cl)c(Oc2ccccc2)c1=O | i | i | i
COc1ccccc1/C=N/NC(=O)c1c(-c2ccccc2)noc1C | i | i | nt
Cc1ccc(C)c(SCC(=O)Nc2nnc(-c3ccccc3)o2)c1 | 5.01µM | 2µM | i
c1ccc2[nH]c(-c3ccnc4ccccc34)nc2c1 | i | i | i
Cc1ccc2nc(C3CCCN(C(=S)Nc4ccccc4C)C3)[nH]c2c1 (stereo not drawn) | ? | ? | i
OCCN1CCN(C(c2cccs2)c2ccc3cccnc3c2O)CC1 (stereo not drawn) | 11µM | 11µM | i
Cc1nn(CC2CCCCC2)c(N)c1-c1ccccc1 | 11.2µM | ? | i
CC/C(=N\O)c1ccc(O)c(OC)c1 | i | i | i
CNC(=S)N=Nc1c(O)[nH]c2ccccc12 | ? | 3.2µM | i
CC(C)(C)NC(=S)NNC(=O)[C@H]1C[C@@H]1c1ccccc1 | i | 0.562µM | nt
Cc1cc(C)cc(C(=O)NCc2ccc3c(c2)OCO3)c1 | i | i | nt
COc1ccccc1N1CCN(C(=O)C2CCCN(S(=O)(=O)c3ccc4c(c3)CCCN4C(C)=O)C2)CC1 (stereo not drawn) | 7.9µM | i | nt
C/C(=C\C(=S)Nc1ccccc1)Nc1ccc2ccccc2c1 | 3.5µM | 5.6µM | i
O=C(NNC(=O)c1ncc(Cl)c(Cl)c1Cl)c1ccc(F)cc1 | 5µM | 7.1µM | nt
COc1ccc(C(=O)c2nccc3ccccc23)cc1 | i | i | i
COC(=O)COc1ccc(S(=O)(=O)NCc2cccnc2)cc1C | i | i | i
CN1C(=O)[C@H]2[C@@H](/C=C/c3ccccc3)N3C(=O)CN(CC4CC4)C(=O)[C@@]3(C)[C@H]2C1=O | i | i | nt
CCC(C)[C@H](NC(=O)N1CCN(C)CC1)C(=O)OC (stereo partly drawn) | i | i | i
Cc1ccc(NC(=O)CCS(=O)(=O)c2ccccc2)cc1S(=O)(=O)N1CCOCC1 | i | i | i

Compound activity deposited in PubChem by National Center for Advancing Translational Sciences (NCATS).
